The target of test [1] is T1, Activin receptor type-1B (Homo sapiens) (UniProt P36896).
T1 sequence (whole entry): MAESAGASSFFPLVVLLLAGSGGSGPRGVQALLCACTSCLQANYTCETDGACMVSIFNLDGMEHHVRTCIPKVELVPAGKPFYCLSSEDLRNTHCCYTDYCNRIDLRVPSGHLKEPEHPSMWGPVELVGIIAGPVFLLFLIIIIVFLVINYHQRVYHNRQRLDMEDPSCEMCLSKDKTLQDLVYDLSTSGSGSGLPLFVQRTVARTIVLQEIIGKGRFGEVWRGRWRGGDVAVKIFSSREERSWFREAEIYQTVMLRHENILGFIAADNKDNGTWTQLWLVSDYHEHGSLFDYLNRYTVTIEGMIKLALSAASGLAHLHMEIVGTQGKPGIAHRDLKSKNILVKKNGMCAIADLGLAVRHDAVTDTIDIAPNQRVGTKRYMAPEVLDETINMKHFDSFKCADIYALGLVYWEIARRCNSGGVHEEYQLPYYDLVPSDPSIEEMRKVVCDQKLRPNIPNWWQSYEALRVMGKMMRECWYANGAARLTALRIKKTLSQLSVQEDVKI
The following applies: at 1 µM.

In test [2] the target is T1, Activin receptor type-1B (Homo sapiens). The conditions noted are these: at 10 µM.
The target of test [3] is T2, AMP-activated protein kinase, AMPK (Homo sapiens) (UniProt P54646+O43741+P54619+Q9UGJ0+Q9Y478+Q13131+Q9UGI9). The conditions noted are these: at 10 µM.
Test [4] addresses Platelet-derived growth factor receptor beta (Homo sapiens) (UniProt P09619). The following applies: at 1 µM.
For test [5] the target is unchanged. The following applies: at 10 µM.
For test [6], the target named is cAMP-dependent protein kinase catalytic subunit alpha (Homo sapiens) (UniProt P17612). The conditions noted are these: at 1 µM.
The target is the same in test [7]. The conditions noted are these: at 10 µM.
For test [8], the target named is ALK tyrosine kinase receptor (Homo sapiens) (UniProt Q9UM73). The conditions noted are these: at 10 µM.
Sequence of ALK tyrosine kinase receptor (Homo sapiens) (Q9UM73 19-1620 limits assumed): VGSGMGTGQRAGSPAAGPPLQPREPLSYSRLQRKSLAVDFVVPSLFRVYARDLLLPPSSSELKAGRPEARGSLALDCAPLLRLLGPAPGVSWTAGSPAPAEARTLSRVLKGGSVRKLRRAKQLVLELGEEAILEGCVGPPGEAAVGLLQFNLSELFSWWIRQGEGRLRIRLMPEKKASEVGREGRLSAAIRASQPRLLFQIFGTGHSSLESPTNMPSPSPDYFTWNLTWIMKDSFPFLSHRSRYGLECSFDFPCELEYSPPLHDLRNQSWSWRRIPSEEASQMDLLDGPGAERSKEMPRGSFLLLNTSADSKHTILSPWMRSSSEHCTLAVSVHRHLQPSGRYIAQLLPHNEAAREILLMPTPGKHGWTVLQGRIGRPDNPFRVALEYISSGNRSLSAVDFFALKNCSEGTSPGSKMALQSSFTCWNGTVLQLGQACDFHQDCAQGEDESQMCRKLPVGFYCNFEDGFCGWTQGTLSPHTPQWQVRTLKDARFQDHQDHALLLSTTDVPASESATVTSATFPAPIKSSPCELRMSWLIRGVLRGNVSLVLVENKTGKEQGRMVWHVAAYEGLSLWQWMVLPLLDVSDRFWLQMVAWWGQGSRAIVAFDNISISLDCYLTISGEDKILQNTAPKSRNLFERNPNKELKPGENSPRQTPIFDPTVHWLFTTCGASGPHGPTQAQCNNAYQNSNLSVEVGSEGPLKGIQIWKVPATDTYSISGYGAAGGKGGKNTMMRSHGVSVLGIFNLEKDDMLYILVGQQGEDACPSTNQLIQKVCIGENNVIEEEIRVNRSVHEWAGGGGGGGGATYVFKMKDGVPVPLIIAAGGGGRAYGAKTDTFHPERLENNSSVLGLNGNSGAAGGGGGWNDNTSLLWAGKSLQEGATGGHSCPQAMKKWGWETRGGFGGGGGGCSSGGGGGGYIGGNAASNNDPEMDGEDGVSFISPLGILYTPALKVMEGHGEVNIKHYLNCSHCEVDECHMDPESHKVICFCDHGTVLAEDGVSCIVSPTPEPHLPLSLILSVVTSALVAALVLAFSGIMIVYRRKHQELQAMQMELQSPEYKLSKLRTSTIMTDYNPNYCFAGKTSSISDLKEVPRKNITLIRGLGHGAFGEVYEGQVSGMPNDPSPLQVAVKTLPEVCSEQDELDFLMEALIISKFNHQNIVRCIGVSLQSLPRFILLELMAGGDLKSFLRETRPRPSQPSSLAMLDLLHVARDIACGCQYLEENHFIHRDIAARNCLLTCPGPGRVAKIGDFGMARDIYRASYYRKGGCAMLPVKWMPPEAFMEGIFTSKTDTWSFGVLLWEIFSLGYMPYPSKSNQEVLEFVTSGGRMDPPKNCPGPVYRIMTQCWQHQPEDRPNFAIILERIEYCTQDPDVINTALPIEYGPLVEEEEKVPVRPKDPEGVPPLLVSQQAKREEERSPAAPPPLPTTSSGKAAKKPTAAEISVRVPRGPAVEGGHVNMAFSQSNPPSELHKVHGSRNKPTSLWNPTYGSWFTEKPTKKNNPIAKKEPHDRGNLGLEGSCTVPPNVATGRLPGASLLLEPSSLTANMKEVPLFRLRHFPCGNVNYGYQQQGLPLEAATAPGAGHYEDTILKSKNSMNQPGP
Test [9] concerns the target T3, AMP-activated protein kinase (AMPK) alpha-1/beta-1/gamma-1 (Homo sapiens) (UniProt P54619+Q9Y478+Q13131). The following applies: at 1 µM.
Test [10] addresses T3, AMP-activated protein kinase (AMPK) alpha-1/beta-1/gamma-1 (Homo sapiens). The following applies: at 10 µM.
Test [11] concerns the target T4, NUAK family SNF1-like kinase 1 (Homo sapiens) (UniProt O60285).
T4 sequence (whole entry): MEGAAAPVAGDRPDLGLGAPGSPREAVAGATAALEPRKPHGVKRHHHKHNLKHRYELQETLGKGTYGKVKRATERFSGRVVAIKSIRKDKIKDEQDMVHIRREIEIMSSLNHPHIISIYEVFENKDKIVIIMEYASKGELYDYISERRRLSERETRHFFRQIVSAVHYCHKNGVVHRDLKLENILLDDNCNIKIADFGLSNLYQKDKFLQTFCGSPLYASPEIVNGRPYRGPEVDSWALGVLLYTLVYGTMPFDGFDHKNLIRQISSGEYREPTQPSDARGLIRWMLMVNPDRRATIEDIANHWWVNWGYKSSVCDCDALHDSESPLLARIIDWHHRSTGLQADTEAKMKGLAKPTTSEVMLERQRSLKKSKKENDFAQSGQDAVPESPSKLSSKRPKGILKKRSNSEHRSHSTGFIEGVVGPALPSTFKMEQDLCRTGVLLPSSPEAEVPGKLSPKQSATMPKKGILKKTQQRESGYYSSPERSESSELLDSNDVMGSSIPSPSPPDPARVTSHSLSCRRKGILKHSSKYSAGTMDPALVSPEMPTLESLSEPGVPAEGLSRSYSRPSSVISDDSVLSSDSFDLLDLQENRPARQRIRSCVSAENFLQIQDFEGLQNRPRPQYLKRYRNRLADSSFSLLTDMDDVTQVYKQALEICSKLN
The conditions noted are these: at 1 µM.

Test [12] deals with T4, NUAK family SNF1-like kinase 1 (Homo sapiens). The conditions noted are these: at 10 µM.
For test [13], the target named is RAC-gamma serine/threonine-protein kinase (Homo sapiens) (UniProt Q9Y243). The following applies: at 1 µM.
Sequence of RAC-gamma serine/threonine-protein kinase (Homo sapiens) (Q9Y243 whole entry): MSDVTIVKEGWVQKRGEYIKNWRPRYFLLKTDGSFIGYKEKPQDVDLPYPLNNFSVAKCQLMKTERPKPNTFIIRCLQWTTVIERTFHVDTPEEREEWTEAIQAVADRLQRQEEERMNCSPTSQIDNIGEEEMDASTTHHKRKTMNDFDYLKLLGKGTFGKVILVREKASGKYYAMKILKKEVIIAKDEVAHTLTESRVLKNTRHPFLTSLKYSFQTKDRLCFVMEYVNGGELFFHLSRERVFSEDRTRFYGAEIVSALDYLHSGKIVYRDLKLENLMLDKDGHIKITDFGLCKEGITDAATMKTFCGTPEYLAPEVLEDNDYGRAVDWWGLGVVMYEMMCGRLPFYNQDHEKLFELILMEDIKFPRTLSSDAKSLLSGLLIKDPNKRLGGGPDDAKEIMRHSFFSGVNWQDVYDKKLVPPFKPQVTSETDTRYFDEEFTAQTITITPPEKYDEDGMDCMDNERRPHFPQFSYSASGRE
The target of test [14] is Platelet-derived growth factor receptor alpha (Homo sapiens) (UniProt P16234). The following applies: at 1 µM.
Sequence of Platelet-derived growth factor receptor alpha (Homo sapiens) (P16234 whole entry): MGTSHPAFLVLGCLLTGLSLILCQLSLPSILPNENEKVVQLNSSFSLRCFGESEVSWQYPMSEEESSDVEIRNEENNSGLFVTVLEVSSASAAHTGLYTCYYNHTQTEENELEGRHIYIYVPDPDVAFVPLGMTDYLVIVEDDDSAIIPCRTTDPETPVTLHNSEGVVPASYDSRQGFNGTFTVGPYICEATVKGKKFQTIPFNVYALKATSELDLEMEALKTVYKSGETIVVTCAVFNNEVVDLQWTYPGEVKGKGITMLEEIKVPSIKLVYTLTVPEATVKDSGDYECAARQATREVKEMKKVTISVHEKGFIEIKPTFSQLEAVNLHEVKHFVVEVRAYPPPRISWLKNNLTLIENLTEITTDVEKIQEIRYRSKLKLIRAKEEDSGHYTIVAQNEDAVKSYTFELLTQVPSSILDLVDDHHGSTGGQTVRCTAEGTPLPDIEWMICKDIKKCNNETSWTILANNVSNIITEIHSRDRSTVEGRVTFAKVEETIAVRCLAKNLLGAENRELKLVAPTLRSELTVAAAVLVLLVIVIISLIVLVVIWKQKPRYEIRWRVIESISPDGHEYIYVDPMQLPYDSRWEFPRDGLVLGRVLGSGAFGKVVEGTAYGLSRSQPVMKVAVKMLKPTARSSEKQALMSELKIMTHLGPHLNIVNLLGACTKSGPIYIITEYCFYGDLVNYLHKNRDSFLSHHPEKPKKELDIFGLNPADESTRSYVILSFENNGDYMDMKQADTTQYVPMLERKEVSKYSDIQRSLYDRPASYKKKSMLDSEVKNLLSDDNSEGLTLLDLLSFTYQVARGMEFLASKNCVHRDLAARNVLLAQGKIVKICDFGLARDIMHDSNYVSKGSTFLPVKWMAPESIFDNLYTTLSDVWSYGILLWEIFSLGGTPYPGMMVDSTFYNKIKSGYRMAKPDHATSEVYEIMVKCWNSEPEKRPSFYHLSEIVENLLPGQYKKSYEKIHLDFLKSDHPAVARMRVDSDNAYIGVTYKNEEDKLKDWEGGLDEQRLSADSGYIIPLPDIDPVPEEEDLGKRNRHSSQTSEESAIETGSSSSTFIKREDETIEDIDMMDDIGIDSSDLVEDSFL
The target is the same in test [15]. The following applies: at 10 µM.
Test [16] has as its target T2, AMP-activated protein kinase, AMPK (Homo sapiens). The conditions noted are these: at 1 µM.
For test [17], the target named is T5, Mitogen-activated protein kinase kinase kinase 5 (Homo sapiens) (UniProt Q99683).
T5 sequence (whole entry): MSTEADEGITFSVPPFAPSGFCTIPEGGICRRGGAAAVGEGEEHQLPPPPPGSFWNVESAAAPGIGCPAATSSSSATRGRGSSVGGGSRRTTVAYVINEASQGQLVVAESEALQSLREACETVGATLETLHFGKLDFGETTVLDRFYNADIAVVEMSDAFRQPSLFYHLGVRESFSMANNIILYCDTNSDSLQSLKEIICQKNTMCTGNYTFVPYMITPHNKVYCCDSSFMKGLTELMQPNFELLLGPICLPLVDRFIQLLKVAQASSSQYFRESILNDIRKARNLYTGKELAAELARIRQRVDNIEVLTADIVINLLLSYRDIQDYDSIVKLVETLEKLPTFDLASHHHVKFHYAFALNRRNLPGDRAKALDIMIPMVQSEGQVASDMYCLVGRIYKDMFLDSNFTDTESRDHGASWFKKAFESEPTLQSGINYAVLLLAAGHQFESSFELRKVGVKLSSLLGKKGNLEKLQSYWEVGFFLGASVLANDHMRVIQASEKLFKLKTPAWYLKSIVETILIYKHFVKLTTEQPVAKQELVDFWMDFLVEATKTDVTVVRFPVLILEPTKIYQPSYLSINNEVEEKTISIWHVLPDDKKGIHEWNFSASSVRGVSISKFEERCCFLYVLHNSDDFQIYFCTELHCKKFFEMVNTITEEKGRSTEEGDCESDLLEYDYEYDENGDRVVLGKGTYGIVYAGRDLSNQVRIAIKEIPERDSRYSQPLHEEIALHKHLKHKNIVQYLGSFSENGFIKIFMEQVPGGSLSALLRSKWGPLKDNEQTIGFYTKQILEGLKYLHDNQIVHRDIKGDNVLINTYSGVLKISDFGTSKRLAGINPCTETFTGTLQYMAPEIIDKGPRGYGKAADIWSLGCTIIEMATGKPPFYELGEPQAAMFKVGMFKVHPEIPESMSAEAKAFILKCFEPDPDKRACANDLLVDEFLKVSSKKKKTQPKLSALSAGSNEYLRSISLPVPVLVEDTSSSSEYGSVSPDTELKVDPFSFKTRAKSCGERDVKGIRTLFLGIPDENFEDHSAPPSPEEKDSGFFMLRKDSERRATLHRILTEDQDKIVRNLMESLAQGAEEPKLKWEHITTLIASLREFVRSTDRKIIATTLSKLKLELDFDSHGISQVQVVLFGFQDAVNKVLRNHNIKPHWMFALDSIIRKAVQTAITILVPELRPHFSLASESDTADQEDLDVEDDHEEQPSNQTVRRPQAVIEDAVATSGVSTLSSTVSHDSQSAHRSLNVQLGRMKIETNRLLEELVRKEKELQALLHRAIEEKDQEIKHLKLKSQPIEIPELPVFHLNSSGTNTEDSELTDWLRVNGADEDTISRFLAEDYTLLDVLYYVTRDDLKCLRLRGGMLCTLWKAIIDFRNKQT
The following applies: at 1 µM.

The target in test [18] is RAC-gamma serine/threonine-protein kinase (Homo sapiens) (UniProt Q9Y243). The following applies: at 10 µM.
Test [19] concerns the target T6, 3-phosphoinositide-dependent protein kinase 1 (Homo sapiens) (UniProt O15530).
T6 sequence (whole entry): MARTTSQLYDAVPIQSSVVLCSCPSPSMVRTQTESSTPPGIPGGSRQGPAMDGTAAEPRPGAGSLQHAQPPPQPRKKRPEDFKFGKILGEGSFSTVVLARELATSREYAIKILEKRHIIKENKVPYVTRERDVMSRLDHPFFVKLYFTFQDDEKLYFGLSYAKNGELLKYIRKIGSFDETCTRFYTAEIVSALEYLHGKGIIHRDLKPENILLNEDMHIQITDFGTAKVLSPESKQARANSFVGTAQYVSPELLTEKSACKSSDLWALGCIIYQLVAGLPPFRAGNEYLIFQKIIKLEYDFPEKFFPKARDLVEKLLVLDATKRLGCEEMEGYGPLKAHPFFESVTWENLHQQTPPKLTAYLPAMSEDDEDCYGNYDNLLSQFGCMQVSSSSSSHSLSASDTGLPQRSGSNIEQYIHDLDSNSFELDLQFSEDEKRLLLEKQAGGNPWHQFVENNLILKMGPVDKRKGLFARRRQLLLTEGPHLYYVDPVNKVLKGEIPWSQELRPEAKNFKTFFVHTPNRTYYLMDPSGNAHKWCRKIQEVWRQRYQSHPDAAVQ
The conditions noted are these: at 1 µM.

Test [20] deals with T6, 3-phosphoinositide-dependent protein kinase 1 (Homo sapiens). The following applies: at 10 µM.

T3 sequence (P54619 whole entry): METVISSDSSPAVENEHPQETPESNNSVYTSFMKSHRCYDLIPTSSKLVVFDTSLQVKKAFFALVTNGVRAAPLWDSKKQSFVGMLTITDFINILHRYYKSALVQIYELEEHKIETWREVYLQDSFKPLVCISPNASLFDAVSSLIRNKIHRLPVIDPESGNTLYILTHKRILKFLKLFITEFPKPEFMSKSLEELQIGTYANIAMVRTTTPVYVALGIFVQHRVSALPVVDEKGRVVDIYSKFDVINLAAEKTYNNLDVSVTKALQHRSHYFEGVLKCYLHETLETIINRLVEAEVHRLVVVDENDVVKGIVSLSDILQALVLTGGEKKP
T3 sequence (Q13131 whole entry partner): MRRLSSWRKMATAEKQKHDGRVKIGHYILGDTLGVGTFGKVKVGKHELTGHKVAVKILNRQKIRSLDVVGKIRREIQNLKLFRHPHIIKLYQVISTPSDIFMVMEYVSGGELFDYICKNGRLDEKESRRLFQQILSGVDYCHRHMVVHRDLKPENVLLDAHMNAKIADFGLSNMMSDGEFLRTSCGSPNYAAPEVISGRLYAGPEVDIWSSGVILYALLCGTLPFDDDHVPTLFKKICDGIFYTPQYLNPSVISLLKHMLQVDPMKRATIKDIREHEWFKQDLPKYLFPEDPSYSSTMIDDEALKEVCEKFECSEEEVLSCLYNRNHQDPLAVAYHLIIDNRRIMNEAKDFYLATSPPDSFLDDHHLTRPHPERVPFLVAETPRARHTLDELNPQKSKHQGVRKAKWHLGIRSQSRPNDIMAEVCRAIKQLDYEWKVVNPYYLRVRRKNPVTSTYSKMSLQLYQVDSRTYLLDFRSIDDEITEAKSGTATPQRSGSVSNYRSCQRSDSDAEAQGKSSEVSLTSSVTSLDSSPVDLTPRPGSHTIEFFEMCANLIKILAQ
T3 sequence (Q9Y478 2-270 partner limits assumed): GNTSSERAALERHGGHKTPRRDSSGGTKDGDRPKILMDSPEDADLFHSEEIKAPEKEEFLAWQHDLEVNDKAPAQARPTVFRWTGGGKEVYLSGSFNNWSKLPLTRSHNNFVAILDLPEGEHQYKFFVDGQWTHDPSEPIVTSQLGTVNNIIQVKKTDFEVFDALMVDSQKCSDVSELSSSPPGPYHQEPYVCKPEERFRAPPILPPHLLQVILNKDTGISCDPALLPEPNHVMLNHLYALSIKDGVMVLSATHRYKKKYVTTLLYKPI

For `COc1cc2nccc(Oc3ccc(NC(=O)Nc4cc(C)on4)c(Cl)c3)c2cc1OC`, the residual activity in test [1] amounted to 105%; in [2] it was 57%; in test [3], 82%; in test [4], 13%; in test [5], 2%; in test [6], 108%. The residual activity in [7] came out at 98%.

For `Cc1cc(C)c(/C=C2\C(=O)Nc3ccccc32)[nH]1`, the residual activity in test [8] turned out to be 13%; in [9], 55%; in test [10], 29%; in test [11], 35%; in [12], 19%; in test [13] it was 101%.

For the compound `O=C(Nc1ccc(Cl)cc1)c1ccccc1NCc1ccncc1`, the residual activity in test [1] amounted to 130%; in test [2] it was 72%; in test [10] it was 78%; in [3], 72%; in test [14] it was 39%; in [15] it was 7%. Further, the residual activity in test [4] worked out at 46%; in test [5], 4%.

As to `N#C/C(=C1/Nc2ccccc2S1)c1ccnc(NCCc2cccnc2)n1`, the residual activity is 18% in [8]; 70% in test [10]; 99% in test [16]; 67% in test [3]; 97% in [11]; 82% in test [12]. The residual activity in test [17] was 78%; in test [13], 89%; in test [18], 16%.

In the case of `Cn1sc(=O)n(Cc2ccccc2)c1=O`, the residual activity in [8] stood at 71%; in test [9] it was 83%; in [10] it was 82%; in [16], 89%; in test [3], 90%; in [17], 81%. The residual activity in test [14] was determined as 100%; in [15], 100%; in [6] it was 91%; in test [7], 89%; in [13], 85%; in test [18] it was 84%.

As for `COc1cc2c(cc1OC)-c1n[nH]c(Nc3cccc(F)c3)c1C2`, the residual activity in test [9] was 80%; in test [10], 65%; in [3], 69%; in [12] it was 68%; in [17], 74%; in test [14], 2%. Moreover, the residual activity was determined as 1% in [15]; 11% in test [4]; 1% in [5]; 104% in test [19]; 106% in test [20]; 98% in test [7]. The residual activity in test [18] is 109%.

Consider `O=C1Nc2ccccc2/C1=C\c1c(Cl)[nH]c2ccccc12`, for which the residual activity in [8] turned out to be 49%; in test [3] it was 58%; in test [12], 46%; in test [20] it was 85%.

`O=C(Nc1nc2ccccc2n1CCN1CCOCC1)c1cccc([N+](=O)[O-])c1`: the residual activity was 75% in [8]; 79% in [16]; 83% in test [3]; 66% in [12]; 113% in test [17]; 104% in test [4]. For the same compound, the residual activity was determined as 81% in test [5]; 104% in test [19]; 81% in test [20]; 80% in test [7]; 103% in test [13]; 84% in [18].

With `CCN1/C(=C/C(C)=O)Sc2ccc(OC)cc21`, the residual activity was found to be 122% in test [1], 79% in test [9] and 54% in test [10].

For `O=C(c1ccccc1)c1ccc(N2CCOCC2)cc1O`, the residual activity is 123% in test [1]; 98% in test [9]; 72% in test [10]; 89% in [16]; 81% in [3]; 90% in [12]. The residual activity was 91% in test [17]; 113% in test [14]; 92% in test [15]; 116% in test [4]; 99% in test [5]; 69% in test [6]. Besides, the residual activity in test [7] is 81%.

For the compound `O=S(=O)(c1cccc2cnccc12)N1CCCNCC1`, the residual activity in test [8] is 74%; in test [12], 52%; in test [6], 53%; in test [7], 17%; in test [18], 55%.
